# Rv3671c protease – inhibitors of M. tuberculosis serine protease Rv3671c | 320,000 compounds, 0.048% hits | inhibition, % at 5.96 µM | P9WHR9; in the data active = inhibition above about 38%;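 note: extracellular domain of Rv3671c used as enzyme; 0% = enzyme with DMSO and 100% = no enzyme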
# Target sequence (P9WHR9 whole entry, looked up, the tested form may be a part): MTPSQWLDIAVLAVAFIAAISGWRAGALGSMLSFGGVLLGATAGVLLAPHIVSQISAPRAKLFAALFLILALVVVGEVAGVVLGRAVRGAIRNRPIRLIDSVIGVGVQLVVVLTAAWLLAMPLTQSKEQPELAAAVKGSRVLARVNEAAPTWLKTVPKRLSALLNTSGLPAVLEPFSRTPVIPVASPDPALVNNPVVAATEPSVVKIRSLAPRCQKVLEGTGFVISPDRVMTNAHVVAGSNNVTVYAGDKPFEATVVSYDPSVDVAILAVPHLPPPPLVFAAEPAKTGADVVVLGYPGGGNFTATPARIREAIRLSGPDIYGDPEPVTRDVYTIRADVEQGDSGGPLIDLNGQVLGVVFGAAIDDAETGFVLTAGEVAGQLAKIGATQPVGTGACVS
# GDH-TPI counter-1 – GDH-TPI coupled enzyme inhibition counter-screen. GDH-TPI coupled enzyme counterscreen, NADH absorbance. inhibition, % at 4.8 µM. 360,000 compounds, 1.2% hits; in the data active = inhibition above about 30%;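 note: 0% = DMSO wells and 100% = wells lacking the enzyme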
# Mtb betalactam – beta-lactam sensitization of Mtb H37Rv | M. tuberculosis H37Rv growth with meropenem, percent inhibition | inhibition, % at 25 µM | 330,000 compounds, 0.27% hits | AID 434955; call rule not given here;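 note: growth measured after seven days incubation then overnight dye step; 0% = bacteria only wells and 100% = bacteria with antibiotic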
# Mtb UGM inh – Mtb UDP-galactopyranose mutase inhibition | inhibition, % at 10 µM | purified UGM, fluorescence polarization probe displacement | AID 504406 | P9WIQ1 | 320,000 compounds, 0.06% hits; in the data active = inhibition above about 10%, passing the limit was not always enough
# FBA Mtb inh – inhibits M. tuberculosis FBA enzyme; inhibition, % at 1 µM; AID 588726; P9WQA3; purified M. tuberculosis FBA, fluorescence read-out; 360,000 compounds, 2.3% hits;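 note: 0% = vehicle and 100% = reference inhibitor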
# RecA splice inh – blocks M. tuberculosis RecA intein splicing; cell-free RecA intein splicing, fluorescence; AID 2221; P9WHJ3; 290,000 compounds, 0.75% hits; inhibition, % (concentration not given with the values); in the data active = inhibition above about 30%;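 note: 0% = vehicle wells and 100% = reference inhibitor control wells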
# Mtb FBA confirm – Mtb FBA inhibition, confirmed | shares compounds with FBA Mtb inh | 5,600 compounds, 78% hits | inhibition, % at 1 µM | purified M. tuberculosis FBA, fluorescence read-out;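 note: 0% = vehicle wells and 100% = reference inhibitor wells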
# GDH-TPI counter-2 – inhibits GDH-TPI coupling enzymes, flagging Mtb FBA hits. GDH-TPI coupled enzyme counterscreen, fluorescence. 5,600 compounds, 81% hits. shares compounds with FBA Mtb inh. inhibition, % at 1 µM; in the data active = inhibition above about 10%
# Active calls of the source: *; / = no result given; + = active, no number. Rows were chosen to be rich in hits. Some 4% of all compounds tested hit in one or more screens of this group. Cut-off read from the data, not from the text of the source, unless noted: active = inhibition above about 27%; inactive = the rest.
SMILES,Rv3671c protease,GDH-TPI counter-1,Mtb betalactam,Mtb UGM inh,FBA Mtb inh,RecA splice inh,Mtb FBA confirm,GDH-TPI counter-2
COc1ccc2cc(C(=O)C3CCCN(Cc4cccc(C)n4)C3)ccc2c1 (centres undefined),1,3,96,0,29*,3,47*,40*
CN(C)C1(CNCC(O)c2ccccc2)CCCCC1 (centres undefined),9,10,-5,1,30*,-2,121*,106*
COc1ccc2c(c1)nc(-c1cccc(Br)c1)c(=O)n2C(c1ccccn1)c1nc2ccccc2[nH]1 (centres undefined),/,/,/,/,53*,/,68*,47*
CS(=O)(=O)Nc1ccc(-c2cncc3nccn23)cc1,/,35*,/,/,63*,/,65*,56*
O=C(O)CCC(=O)N1c2ccccc2NC2=C(C(=O)CC(c3ccc(F)cc3)C2)C1c1ccc([N+](=O)[O-])o1 (centres undefined),-6,28,-6,1,0,-6,/,/
Nc1nc2n(n1)C(c1cccs1)CC(c1ccccc1)N2 (centres undefined),0,16,-4,-1,69*,2,101*,81*
CNc1cncc(-c2ccc(OC)c(OC)c2)n1,/,20,/,/,58*,/,78*,63*
CCc1nc2c(OCC=C(C)C)cccn2c1N(C)C(=O)c1ccc(OC)cc1,/,-4,/,/,-1,/,/,/
CC1CCCC(C)N1CCCNC(=O)Cn1c(=O)c2cccn2c2cccnc21 (centres undefined),10,5,2,4,6,2,/,/
CC(C)[C@H](NS(=O)(=O)c1ccc(Cl)cc1)C(=O)OCC(=O)c1c(N)n(C)c(=O)n(C)c1=O,2,7,5,/,3,/,/,/
COc1cc(-c2nc(-c3ccccc3)c(-c3cccs3)[nH]2)cc(OC)c1OC,2,18,55,0,46*,-1,1,-5
CC(C)n1ncc2c(C(=O)Nc3ccccc3SCC(N)=O)cc(C3CC3)nc21,/,9,/,/,-2,/,/,/
CCC(C)NC(=S)Nc1ccc2nc(N3CCOCC3)cc(C)c2c1 (centres undefined),2,6,2,-2,29*,-5,1,-2
COc1cccc(C(O)c2nc(/C=C/c3ccc(C(F)(F)F)cc3)cs2)c1 (centres undefined),/,8,/,/,-4,/,/,/
CN(C)CCNc1nc(-c2ccccc2F)c2sccc2n1,/,17,/,/,17,/,/,/
O=[N+]([O-])c1cccc(COc2cccc(CN3CCCCC3)c2)c1,/,-19,/,/,1,/,/,/
CCN(CC)CCCN1CC(=O)N2[C@@H](Cc3c([nH]c4ccccc34)C2(C)C)C1=O,4,0,-6,-1,1,0,/,/
CC(C)CCNC(=O)c1cc2c(=O)[nH]c3ccccc3c2s1,-12,14,-3,2,9,2,/,/
Cc1c(CC(=O)O)c(=O)oc2cc3occ(-c4ccccc4)c3cc12,-7,5,-10,-4,6,-1,/,/
Cc1ccc(C(=O)OCC(=O)N(Cc2ccccc2)C(C)C)cc1C,-11,9,-1,-2,4,/,/,/
Cc1cc2nc(-c3ccc(SCC(=O)NC(C)C)nc3)[nH]c2cc1C,1,/,1,0,/,2,/,/
CC(=O)c1ccc(N2CCN(S(=O)(=O)c3c(C(=O)N4CCCCC4)c(C)n(C)c3C)CC2)cc1,6,24,-2,-2,3,1,/,/
COCCn1cc(C(=O)NCCCOC(C)C)c2c3ccccc3n(C)c2c1=O,-1,3,-1,-2,30*,-1,128*,112*
CC(C)n1ncc2c(C(=O)NCCc3ccc(S(N)(=O)=O)cc3)cc(C3CC3)nc21,/,-2,/,/,28*,/,+,+
CCOP(=O)(OCC)c1nc(-c2ccc(C)cc2)oc1NCc1ccccc1,1,-4,13,-5,84*,1,172*,186*
SMILES,Rv3671c protease,GDH-TPI counter-1,Mtb betalactam,Mtb UGM inh,FBA Mtb inh,RecA splice inh,Mtb FBA confirm,GDH-TPI counter-2
COc1cc(C(=O)Nc2ccc(N3CCCS3(=O)=O)cc2)c([N+](=O)[O-])cc1OC,5,8,-11,2,-1,-1,/,/
COc1ccc(CCC(=O)NC(C)c2ccccc2)cc1OC (centres undefined),-12,7,-2,2,7,0,/,/
COCCNC(=S)N(CCCO)Cc1cc2cc3c(cc2[nH]c1=O)OCCO3,10,9,-6,3,14,0,/,/
O=c1[nH]c2ccccc2nc1-c1ccccc1,-10,31*,-9,8,45*,-4,79*,76*
Cc1ccccc1NC(=O)CSCc1cc(=O)n2ccsc2n1,6,3,-4,1,1,0,/,/
Cc1ccc(C)c(-n2c3nc(=O)n(C)c(=O)c-3cc3ccccc32)c1,10,19,-1,-1,100*,-178,+,+
COCc1cc(C)nc(SC)c1C#N,-6,9,-6,-1,1,1,/,/
CCN(CC)S(=O)(=O)c1ccc(NC(=O)c2cc(-c3cccs3)nc3ccccc23)cc1,-10,5,69,0,5,0,/,/
O=[N+]([O-])c1cccc(-c2ccc3nnc(SCc4cccnc4)n3n2)c1,/,6,/,/,0,/,/,/
COCOCCn1cc(CN2CCS(=O)(=O)N(Cc3ccc(-c4ccc(Cl)c(Cl)c4)cc3)C(C)C2=O)nn1 (centres undefined),/,2,/,/,1,/,/,/
COc1ccc(S(=O)(=O)N2CCC3(CC2)OCCN3S(=O)(=O)c2ccccc2)cc1OC,2,2,-8,5,1,1,/,/
CCCCn1c2nc3ccccc3nc2c2c(=N)oc(C)nc21,/,2,/,/,31*,/,35*,26*
Cc1ccc(-c2[nH]nc3c2C(c2ccccc2OC(=O)N2CCOCC2)C(C#N)=C(N)O3)cc1 (centres undefined),-15,/,-1,4,/,/,/,/
COc1cc(-c2ccc3cc(OC)c(OC)c(OC)c3c2)cc(OC)c1OC,/,1,/,/,45*,/,8,6
O=C1CCCC2=C1C1(CCCC1)N=C(Nc1nc3ccccc3o1)N2,/,12,/,/,1,/,/,/
NC(CCc1ccccc1)c1csc(Nc2nccc(C(F)(F)F)n2)n1 (centres undefined),/,-7,/,/,-2,/,/,/

# Screening results: PubChem, several laboratories
